PubChem BioAssay (Tox21)
Results filed as inconclusive are left out. A number with no mark means an inactive call. The source made the active and inactive calls. The call rests on the fitted dose curve.

Target: Acetylcholinesterase (Homo sapiens) (UniProt P22303)
Experiment: Acetylcholinesterase (AChE) small molecule antagonists: fluorescence cell-based qHTS assay (AID 1347398); further: nearly all actives have a fitted effect of over 50% in size
Details: SH-SY5Y cells; Potency: AChE activity; outcome: AChE activity; series mostly up to 115 µM; activity change, negative = inhibition: at the top concentration
From the text: National Center for Advancing Translational Sciences [NCATS]
Division of Preclinical Innovation [DPI]
U.S. Environmental Protection Agency [EPA]
National Institutes of Environmental Health Sciences [NIEHS]
National Toxicology Program [NTP]
U.S. Food and Drug Administration [FDA]
Acetylcholinesterase (AChE) is the primary cholinesterase in the body that hydrolyzes a key neurotransmitter, acetylcholine. Inhibition of AChE activity can lead to neurotoxicity. Known inhibitors of AChE include organophosphorous pesticides (OP), chemical warfare agents, drugs, and various phytochemicals.
A homogenous cell-based assay using Amplitetrade mark Fluorimetric Acetylcholinesterase Assay Kit *Green Fluorescence* (AAT Bioquest, Sunnyvale, CA) was used to evaluate the chemicals in the Tox21 10K library that inhibit AChE activity. The assay uses Thiolite Green to quantify the thiocholine produced from the hydrolysis of acetylthiocholine by AChE from the SH-SY5Y cells. AChE can hydrolyze acetylthiocholine to create thiocholine. Thiolite Green is fluorescent when reacting with thiocholine. It has spectral properties similar to those of fluorescein. The fluorescence intensity of Thiolite Green is used to measure AChE activity. Its signal can be easily read by a fluorescence microplate reader at Ex/Em = 490/520 nm.
Tox21 Assay Protocol Summary:
For cell-based AChE assay, 2,000 SH-SY5Y cells in 4 uL/well were dispensed into black, clear-bottom 1536-well plates using a Multidrop Combi (Thermo Scientific) dispenser. The assay plates were incubated overnight at 37 C to allow cells to attach to the wells, followed by the transfer of 23 nL compound or DMSO (vehicle control) by a Pintool station (Wako Automation, CA). The plates were incubated for 30 min at 37 C and 5% CO2, followed by the addition of 4 uL of detection cocktail solution (ThioliteGreen, acetylthiocholine) into each well using Flying Reagent Dispenser (Beckman Coulter, CA) and then following 40 min incubation at room temperature. Fluorescent intensity (Ex/Em = 490/520 nm) was measured using an Envision plate reader (PerkinElmer, MA).
On the % scale 0 is the no-effect control and ±100 the full control effect.

Chain of Acetylcholinesterase (Homo sapiens) (P22303 whole entry, looked up): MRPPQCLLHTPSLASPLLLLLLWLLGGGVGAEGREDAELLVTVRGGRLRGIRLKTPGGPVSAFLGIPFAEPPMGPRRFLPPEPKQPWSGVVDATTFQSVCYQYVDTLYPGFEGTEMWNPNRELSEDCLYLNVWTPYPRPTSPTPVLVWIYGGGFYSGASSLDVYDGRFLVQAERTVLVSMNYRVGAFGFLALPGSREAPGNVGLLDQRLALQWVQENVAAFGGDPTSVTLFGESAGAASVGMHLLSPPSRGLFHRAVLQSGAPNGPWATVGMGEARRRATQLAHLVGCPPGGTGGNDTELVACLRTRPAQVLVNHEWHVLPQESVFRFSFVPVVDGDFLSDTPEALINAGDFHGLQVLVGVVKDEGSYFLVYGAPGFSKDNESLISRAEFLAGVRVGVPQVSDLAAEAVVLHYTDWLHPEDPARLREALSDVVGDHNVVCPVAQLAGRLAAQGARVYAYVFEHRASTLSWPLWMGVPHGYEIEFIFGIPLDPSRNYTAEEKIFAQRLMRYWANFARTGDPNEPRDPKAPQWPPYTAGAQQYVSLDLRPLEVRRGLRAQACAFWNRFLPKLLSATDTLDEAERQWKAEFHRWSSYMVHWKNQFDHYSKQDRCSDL

SMILES | activity change, negative = inhibition | Potency
O=C(O)[C@@H](O)[C@H](O)[C@H](O)[C@@H](O)C(=O)O | -3.64% [at 53.7 µM] | 
C=C1C(CCl)(CCl)C2(Cl)C(Cl)C(Cl)C1(Cl)C2(Cl)Cl (stereo not given) | -6.12% | 
O=C1c2ccccc2C(=O)C1c1ccc(Br)cc1 | 9.47% [at 53.7 µM] | 
Cc1ccccc1OCC(O)CO (stereo not given) | -3.54% [at 53.7 µM] | 
CC(C=O)Cc1ccc(C(C)C)cc1 (stereo not given) | -2.69% | 
O=C(O)CCCCCC(=O)O | 2% | 
CC(Cl)C(Cl)Cl (stereo not given) | -15% | 
CN(C)C(=O)CNC(=O)Cc1ccccc1 | 6.18% [at 53.7 µM] | 
CCN(CC)c1ccc2c(C)cc(=O)oc2c1 |  | inactive
Clc1ccc2c(c1)C(N1CCNCC1)=Nc1ccccc1O2 |  | inactive
Sc1nc(S)nc(S)n1 | 6.97% [at 53.7 µM] | 
CC(C)(Oc1ccc(CCNC(=O)c2ccc(Cl)cc2)cc1)C(=O)O |  | inactive
COc1ccc(CN(CCN(C)C)c2ccccn2)cc1 |  | inactive
c1cnc2c(n1)CCCC2 | 1.65% | 
C[Si]1(C)O[Si](C)(C)O[Si](C)(C)O[Si](C)(C)O1 |  | inactive
O=[N+]([O-])c1cc(C2CCCCC2)c(O)c([N+](=O)[O-])c1 | -2.08% | 
NS(=O)(=O)c1cc(-c2nn[nH]n2)c(NCc2cccs2)cc1Cl | -1.2% [at 53.7 µM] | 
NC(=O)N1C(=O)C(C(=O)c2cc(Cl)cs2)c2cc(F)c(Cl)cc21 (stereo not given) | -1.26% | 
C1CCCCC1 | 6.87% | 
CCc1cc(Cc2cc(CC)cc(C(C)(C)C)c2O)c(O)c(C(C)(C)C)c1 | -9.05% | 

SMILES | activity change, negative = inhibition | Potency
CCCCCC(=O)OCCc1ccccc1 | -0.176% | 
c1cc(-c2ccncc2)ccn1 |  | inactive
COC(C)(C)CCCC(C)CC=O (stereo not given) | -0.935% | 
C=C[Si](OC(=C)C)(OC(=C)C)OC(=C)C | -0.0371% | 
N#Cc1cc([N+](=O)[O-])ccc1N | -2.61% | 
CC(C)OC(=O)c1ccccc1 | -0.412% | 
CCC(N)(CO)CO | 5.2% | 
CCCCCCCCCCCCCCCCBr | -0.68% [at 23.8 µM] | 
CC(C)CCOC(=O)c1ccccc1 | 1.67% | 
Cc1c(N)cccc1N | -4.95% | 
CCOc1cccc(-n2cc(C(=O)N3CCN(c4cc(C(=O)O)c5ccccc5c4)CC3)nc2-c2ccc(C)cc2)c1 | -23.4% | 
CCc1ccc(O)c(C(C)(C)C)c1 | 4.58% | 
CCN(CCC#N)c1ccccc1 | -12.1% | 
COc1ccc(-c2coc3cc(O)cc(O)c3c2=O)cc1 |  | inactive
O=S(=O)(O)c1cc(Cl)c(Cl)cc1Cl | 4.26% | 
CN1CCC[C@@H]1c1cccnc1 | 8.42% [at 53.7 µM] | 
CC(=O)OCC(=O)[C@@]1(O)[C@H](C)C[C@H]2[C@@H]3CCC4=CC(=O)C=C[C@]4(C)[C@@]3(F)[C@@H](O)C[C@@]21C | 9.01% [at 53.7 µM] | 
CC(=O)NS(=O)(=O)c1ccc(N)cc1 |  | inactive
OC[C@@H](O)C(O)[C@@H](O)CO (stereo not given in full) | 4.17% | 
CN1CCC(=C2c3ccccc3CCc3cccnc32)CC1 | 1.25% [at 53.7 µM] | 
